Assay results published in PubChem BioAssay AID624202 (National Center for Advancing Translational Sciences (NCATS), 2012).
Among all 380,000 compounds or so, about 4,000 (1.1%) were called active. Not shown: some 3% with an inconclusive outcome. Only a selection was taken, and actives are over-represented in it overall. Values without a mark were called inactive. Calls follow the shape of the dose curve; as a rule, active = well fitted activation curve with a large enough effect; inconclusive = small, poorly fitted or top-dose-only effect; inactive = no such curve, though single readings can be large or run the other way.

Test: qHTS Assay to Identify Small Molecule Activators of BRCA1 Expression; also: nearly all actives have a fitted effect of over 80% in size
Conditions: MCF7-BRCA1-FFLuc reporter, luminescence, 48 h; series mostly up to 46.1 µM; activation: at the top concentration
How it was run: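 Activators of BRCA1 expression were detected as increased firefly luciferase luminescence in engineered MCF7 cells after 48 h compound incubation. Signals were scaled to genistein 10 microM as full activation.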
Potency is read from the fitted curve at half-maximal effect.

SMILES	activation [%]	Potency
Cc1ccc(C(=O)Nc2ccc(OCc3cc(=O)n4c(C)csc4n3)cc2)cc1	11.9	–
Cc1ccc2nc(-c3cccc(Br)c3)cc(C(=O)Nn3cnnc3)c2c1	–	10 µM (active)
c1ccc(CCN2CN=C(Nc3nc4ccccc4o3)NC2)cc1	–	7.94 µM (active)
O=C(c1ccc2c(=O)n(Cc3ccco3)c(=S)[nH]c2c1)N1CCCC1	-11.9	–
COc1cc2nc(Cl)nc(NC3CC3)c2cc1OC	0	–
COc1ccc(-c2noc(-c3cccc(OC)c3OC)n2)cc1OC	–	3.98 µM (active)
COc1ccc(N(CC(=O)NC(C)(C)C)C(=O)c2ccco2)cc1	1.11	–
COc1cccc(C(=O)NCC(=O)OCc2cc(=O)n3ccsc3n2)c1	23.2	–
CC(=O)c1cc(C#N)c(SCC(=O)Nc2nccs2)nc1C	–	2 µM (active)
Cn1cc(S(=O)(=O)N2CCCCCC2)cc1C(=O)N1CCN(c2ccc(F)cc2)CC1	-2.6	–
Cc1cccc(C(=O)OC(C)CN2CCCC2)c1 (centres undefined)	-7.76	–
COc1ccc(CCNC(=O)CCCn2c(=O)c3ccccc3n(Cc3ccc(C)cc3)c2=O)cc1OC	4.93	–
O=C(N/N=C/c1c[nH]c2ccccc12)c1ccccc1O	–	8.91 µM (active)
Cc1ccc(C)c(N2CCN(C(=O)CCc3c(C)nc4c(c3C)c(=O)n(C)c(=O)n4C)CC2)c1	-8.22	–
Cc1ccc(C(=O)O/N=C(\N)c2ccccn2)cc1Cl	-57.3	–
Nc1nc(SCc2cccc(Br)c2)n[nH]1	-2.4	–
O=[N+]([O-])c1cccc(/C=N/Nc2ncc(Br)cn2)c1	–	4.47 µM (active)
Cc1cccc(N2O[C@H]3C=CC2CCCC3)n1	8.96	–
Cc1scc(C(=O)NNC(=S)NCC(C)C)c1C	2.45	–
COc1ccc(-c2cc(C(F)(F)F)n3nc(-c4ccccc4)cc3n2)cc1OC	-55.7	–
Cc1ccc(-c2nc3ccccn3c2Nc2ccc(F)cc2)o1	23.2	–
COc1ccc(CCn2c3c(c(=O)[nH]c2=S)CN(C(C)C)CN3)cc1OC	-12.2	–
COc1ccc(C2Nc3ccc(NC(=O)COC(C)=O)cc3C(=O)N2Cc2ccccc2)cc1COc1ccc(NC(C)=O)cc1 (centres undefined)	0	–

SMILES	activation [%]	Potency
Cc1ccc(-c2nnc(SCc3ccccc3C)o2)cc1	–	11.2 µM (active)
O=C(Nc1ccc2nc3n(c(=O)c2c1)CCCC3)c1ccc(Cl)nc1	-1.17	–
COc1cc(OC)cc(-c2nc3nc(C)c(CCC(=O)Nc4ccc(C)cc4)c(C)n3n2)c1	-2.52	–
COc1ccc(Cl)cc1NC(=O)Cn1c(=O)c2ccccc2n2nncc12	1.86	–
COC(=O)/C=C/C(=O)NCc1ccco1	7.24	–
O=C(COC(=O)C1CC2C=CC1C2)Nc1ccccc1 (centres undefined)	–	inactive
CCN(CC)C(=O)C1=C(C)N(Cc2ccc(OC)cc2)C(=O)C(CC(=O)NCc2ccco2)C1 (centres undefined)	-12.6	–
CC1(C)C=Cc2c(ccc(C(=O)/C=C/c3ccccc3)c2O)O1	37.3	–
Cc1cc2ccccc2n1CCNC(=O)c1ccc(F)cc1	-31.6	–
CC(=O)Nc1ccc(NC(=O)C2CCCN(S(=O)(=O)c3ccc4c(c3)CCCC(=O)N4)C2)cc1 (centres undefined)	7.29	–
O=C(c1cccc(Cl)c1)N1CCN(CCc2ccncc2)CC1	9.44	–
COC(=O)c1ccc(C2C(C(=O)Nc3ccccc3)=C(C)Nc3nc4ccccc4n32)cc1 (centres undefined)	1.34	–
CCc1ccc(C(=O)CC2(O)C(=O)N(CCc3ccccc3)c3ccc(Br)cc32)cc1 (centres undefined)	-66.1	–
CCCC(=O)N1CCN(c2nc3c(OC)ccc(C)c3s2)CC1	0	–
CC(C)(C)C(=O)Nc1ccc(-c2cn3cccnc3n2)cc1	–	2.82 µM (active)
CCCOC1CCCN(C(=O)c2cc(COc3cncc(Cl)c3)on2)C1 (centres undefined)	–	5.62 µM (active)
Cn1c(=O)c2c(nc(Oc3ccc(C#N)cc3)n2Cc2ccc(Cl)cc2Cl)n(C)c1=O	15	–
CC(=O)Nc1cccc(-c2cc(NC(C)=O)c3ncc(-c4ccccc4)n3c2)c1	-10.9	–
CN1CCC[C@@H]1CCO[C@](C)(c1ccccc1)c1ccc(Cl)cc1	0	–
COC(=O)c1sccc1N/N=C(\C)c1ccc(F)c(Cl)c1	-102	–
Cc1ccnc(NC(=O)CCC(=O)N(CC(=O)NCc2ccccc2)Cc2ccco2)c1	-1.62	–
CCCN1CNC(=S)N(CCc2ccccc2)C1	7.02	–
O=C(CS(=O)(=O)c1cccc2nsnc12)N1CCN(c2cccc(Cl)c2)CC1	-5.64	–

SMILES	activation [%]	Potency
O=c1cc(COc2cccc(C(F)(F)F)c2)nc2sc3c(n12)CCCC3	22.3	–
CN(C)c1ccc(C(CC(=O)O)C(=O)O)cc1 (centres undefined)	-8.28	–
O=C(CSc1nc2ccccc2c(=O)n1-c1ccccc1F)N1CCOCC1	-6.09	–
O=C(Nc1ccc([N+](=O)[O-])cc1)C1CC12CCC2 (centres undefined)	62	–
O=C(CN1CCSCC1)N/N=C/c1ccc(F)cc1	5.61	–
COc1ccccc1-c1cc2nc(C)c(CCC(=O)NC3CCCCC3)c(C)n2n1	-4.32	–
O=C(COc1ccccc1)OCc1cc(=O)n2nc(-c3cccs3)sc2n1	0	–
COc1ccccc1CCNC(=O)c1cccn1-c1nnc(N2CCCCC2)s1	-17	–
CCC(C(=O)Nc1cccc(Cl)c1C)n1nc(-c2ccc(C)cc2)ccc1=O (centres undefined)	-24.6	–
CCN(CC)C(=O)CSc1nnc(-c2cccc(OC)c2)o1	–	11.2 µM (active)
CCOC(=O)CSc1nnc(CNC(=O)c2cccs2)n1-c1ccccc1	-17.3	–
O=C(Cn1c(=O)n(-c2ccc(F)cc2)c(=O)c2sc3ccccc3c21)NC1CCCC1	-12.4	–
COc1cc2nc(SCc3ccc(F)cc3)n3nc(CCn4c(C)nc5ccccc54)nc3c2cc1OC	9.42	–
O=C(Nc1ccc(Br)cc1)c1ccc(Br)c(S(=O)(=O)NCc2ccccc2)c1	-67	–
O=C(NC1CCN(Cc2ccccc2)CC1)c1ccc(Cn2c(=O)c3ccccc3n(Cc3cccc(F)c3)c2=O)cc1	-0.126	–
Cc1ccccc1CNC(=O)c1ccc(NC(=O)N2CCCCc3ccccc32)cc1	0	–
CC1=C(C(=O)OCc2ccc(C)cc2)C(c2c(Cl)cccc2Cl)CC(=O)N1 (centres undefined)	13	–
CSCCC(NC(=O)c1ccco1)C(=O)Nc1cc(C)ccn1 (centres undefined)	-7.71	–
O=C(Nc1ccc(Cl)cn1)c1cnn2cccnc12	–	6.31 µM (active)
O=C(Nc1ccc2c(c1)OCCO2)C1CCCN(c2ncccn2)C1 (centres undefined)	–	10 µM (active)
CCc1ccc(CNC(=O)c2cc3cc4ccc(OC)cc4nc3o2)cc1	-7.1	–
OC(Cc1ccc2ccccc2n1)c1ccc(Cl)c(Cl)c1 (centres undefined)	91.1	–
COc1ccccc1OCCNC(=O)CCNC(=O)c1ccccc1Cl	-0.0194	–
